The source of these data is PubChem BioAssay (Tox21).

Where “and” joins values, the source holds several entries; their conditions need not be identical. Equal values may be shown once. Records with an inconclusive call do not appear. A call without a number means that no potency is given here. Where a structure was tested more than once in an assay, its records may differ in their call. Calls of active or inactive are those of the source. Calls come from the whole dose curve.
Potency is the fitted concentration of half-maximal effect.

For the experiment, the target named is 5-hydroxytryptamine receptor 2A (Homo sapiens) (UniProt P28223). Briefly: 5-hydroxytryptamine receptor 2A (HTR2A) small molecule agonists, cell-based qHTS assay (AID 1963587). Note: nearly all actives have a fitted effect of over 30% in size. To be noted: HTR2A-CHO cells, calcium flux fluorescence, agonist mode; series mostly up to 76.8 µM. The source says: National Center for Advancing Translational Sciences [NCATS]
5-hydroxytryptamine receptor 2A (Homo sapiens), sequence (P28223 whole entry, looked up): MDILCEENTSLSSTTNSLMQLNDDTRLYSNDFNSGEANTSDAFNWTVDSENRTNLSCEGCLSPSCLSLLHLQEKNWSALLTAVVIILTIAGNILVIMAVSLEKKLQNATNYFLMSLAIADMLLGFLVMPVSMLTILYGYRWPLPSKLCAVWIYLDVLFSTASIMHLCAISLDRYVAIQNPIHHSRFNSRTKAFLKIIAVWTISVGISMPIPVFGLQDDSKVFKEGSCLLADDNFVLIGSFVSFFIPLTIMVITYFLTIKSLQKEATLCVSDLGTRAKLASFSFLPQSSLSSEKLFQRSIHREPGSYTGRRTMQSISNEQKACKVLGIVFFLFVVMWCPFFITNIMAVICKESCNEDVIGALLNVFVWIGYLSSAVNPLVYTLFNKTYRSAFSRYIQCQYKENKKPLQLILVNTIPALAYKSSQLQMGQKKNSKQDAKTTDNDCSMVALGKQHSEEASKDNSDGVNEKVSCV
Division of Preclinical Innovation [DPI]
U.S. Environmental Protection Agency [EPA]
National Institutes of Environmental Health Sciences [NIEHS]
National Toxicology Program [NTP]
U.S. Food and Drug Administration [FDA]
The HTR2A receptor is a subtype of the 5-HT2 receptor that belongs to the serotonin receptor family and is a G protein-coupled receptor (GPCR). The HTR2A-CHO cell line stably expressing human 5-hydroxytryptamine receptor 2A (HTR2A) can be used for screening agonists of interactions between 5-HT2 and its ligands. The HTR2A-CHO calcium flux assay is a homogeneous fluorescence-based assay for detecting the intracellular calcium level using FDSS kinetic plate reader system.
HTR2A-CHO cells were dispensed at 2000 cells/3uL/well in 1536-well black-clear bottom plates using a Multidrop Dispenser. After the assay plates were incubated at a 37 C/5% CO2 incubator for 18 h, 3 uL of Dye Loading Buffer was transferred to the assay plate by a Flying Reagent Dispenser. The assay plates were incubated at 37 C for 1h. For agonist mode, 23 nL of compounds dissolved in DMSO, positive controls or DMSO only was transferred to the assay plate by a pin tool. The fluorescence intensity in the plates was measured using FDSS 7000EX kinetic plate reader for 2 min at 1 sec intervals.
Background: qHTS replaces the single test concentration by a dilution series.
For the compound `CCOc1nc(F)cc2nc(S(=O)(=O)Nc3c(Cl)cccc3Cl)nn12`, the Potency result is “inactive”.

Turning to `Cc1ccc2c(C)cccc2c1`, the Potency entry is “inactive”. Regarding `O=C(NCO)NCO`, the Potency result is “inactive”. Consider `NC(=O)CF`, for which the Potency entry is “inactive”. As to `CCCCCCCCn1sccc1=O`, the Potency entry is “inactive and 25.7 µM (active)”. Regarding `Nc1ccc(Br)cc1`, the Potency entry is “inactive”. For the compound `[O]=[Cr][O][Cr]=[O]`, the Potency result is “inactive”. Turning to `CCCCN(CC)C(=O)SCCC`, the Potency entry was “inactive”. As for `CCOC(=O)C(C)OC(=O)c1cc(Oc2ccc(C(F)(F)F)cc2Cl)ccc1[N+](=O)[O-]` (stereo not given), the Potency entry is “inactive”.

As to `Cc1ccc(N)c(C)c1`, the Potency entry was “inactive”. `CN(C)C(=S)S`: the Potency result is “inactive”. Turning to `O=[N+]([O-])c1ccccc1`, the Potency result is “inactive”. Turning to `BrCCBr`, the Potency result was “inactive”. For `Nc1cccc2ccccc12`, the Potency entry was “inactive”. As for `Nc1c(Oc2ccccc2)cc(O)c2c1C(=O)c1ccccc1C2=O`, the Potency entry was “inactive”. On to `CCOP(=S)(OCC)SCn1c(=O)oc2cc(Cl)ccc21`, for which the Potency entry was “inactive”.

In the case of `COS(=O)(=O)OC`, the Potency result was “inactive”.

Take `O=NN1CCCCCCC1`: the Potency result was “inactive”.

Take `CCC(C)n1c(=O)[nH]c(C)c(Br)c1=O` (stereo not given): the Potency entry was “inactive”. For the compound `CC(C)(OOC(C)(C)c1ccccc1)c1ccccc1`, the Potency result is “inactive”. For `COC(=O)C(Cl)C(=O)OC`, the Potency result is “inactive”. Under `O=NN1CCCCC1` stands “inactive”; under `CC(C)NC(=O)N1CC(=O)N(c2cc(Cl)cc(Cl)c2)C1=O`, “inactive”; under `Cl/C=C\C[N+]12CN3CN(CN(C3)C1)C2`, “inactive”.

As for `CC(=O)[C@H]1CC[C@H]2[C@@H]3CC[C@H]4C[C@](C)(O)CC[C@]4(C)[C@H]3CC[C@]12C`, the Potency entry was “inactive”.

As to `C#CCO`, the Potency entry is “inactive”. To `c1ccc(N=Nc2ccccc2)cc1` belongs “inactive”. In the case of `C=CCCC#N`, the Potency entry was “inactive”.

On to `CCN(Cc1ccc(Cl)nc1)/C(=C/[N+](=O)[O-])NC`, for which the Potency entry is “inactive”. As for `COC(=O)c1ccccc1CS(=O)(=O)NC(=O)Nc1nc(OC)cc(OC)n1`, the Potency result is “inactive”.

Take `Cc1ccc(N=C=O)cc1N=C=O`: the Potency result was “inactive”. Under `N#CC(Cl)Cl` stands “inactive”; under `OCCCCO`, “inactive”. Take `CCCOC(=O)c1ccccc1C(=O)OCCC`: the Potency entry was “inactive”.

Consider `CCCCCCCCOC(=O)c1ccccc1C(=O)OCCCCCCCC`, for which the Potency result was “inactive”.

Turning to `CCCCCCCCCCCC#N`, the Potency result was “inactive”. For `CC(C)CC(C)(c1ccc(O)cc1)c1ccc(O)cc1`, the Potency entry is “inactive”. For `C[CH2][Hg][S]c1ccccc1C(=O)O`, the Potency was 43.6 µM (active) and 21.3 µM (active). With `O=[N+]([O-])CCO`, the Potency entry was “inactive”. With `c1ccc2c(c1)sc1ccccc12`, the Potency entry was “inactive”.
